The chains are these.
B1: GBRAP_160_4238 (protein)
chain: SEEIEKLREEITDEAELLLDVLLESPKSQWPAYARAFAGDIVQIVEENENVSDETEEKVAELADEMVAELVAARDASPEELAALLERFVERIVKTVEEGV
B2: GBRAP_128_3427 (protein)
chain: STAAKVAEVEALLEAMLTADAAEAAALARRIAALMLASDLETVEAMVEVILSMLPKFTAEQLEILADALREARPEFTPEKQLLVSEVEVAALNEAEEKEE
B3: GBRAP_160_4711 (protein)
chain: MEVKEKLKKYVEEEFEEAKELIKGESIEQRAIIVEGTIGEIIMELFEEEEASDELIDEVDKIGDELVETILANPDLTEEEIEELIEKAEEEIKKAIDKYV
B4: GBRAP_39_5693 (protein)
chain: EEDEENEDHVSYLQALAAKRLYETGISLEEATKEAKKILEEEAKRNPELKELLEELIKLAEEKGDEAKEVLIGVAVLIEEGEPKEEIKEHIEKAIKYFKK
B5: GBRAP_95_7034 (protein)
chain: EDDKLALESALEVAVAAAELGDEEAAARALKEALELLKKAGKVKLDPELLKETIEVIREVGVKKLPKEEVLELLELLKESAETEEVKKLAEEAIEEVKKR
B6: GBRAP_74_6536 (protein)
chain: SEEKEKVIKEINEAETIEEAIEITEKVLETDDKELARAAVQELLLKAAERKDELTLEEAERLVEVIVRAFEKNGIVVETREEAEALNTVLTKALELEEKA
B7: GBRAP_166_4984 (protein)
chain: MEEELVEELKKYLEELAEKMKEAGPEERQELVAEAAERLAEAREKGLSREKLGELVEYLLRLAREVGIPISAVEGALSILADLDEEEIDILDEAARRVAA
B8: GBRAP_128_3314 (protein)
chain: MDEERLEEAREIVERMKEADLEELAELTRRLAELLGTLTPEERDIVAEIFREGLKELSAEKLDVVADVLREVRPSLDPETANVVADLEVEALNEAVEKEE
B9: GBRAP_74_6519 (protein)
chain: EEELLAALEAAAAAGDAATAVALARRIVAEGSLEAVERAARIMVAFVERHADALSPEELEAVADALAELADELMLRGGDSEVVLAVARAAVALEERRRAL
B10: GBRAP_128_3579 (protein)
chain: SVEEVRAEVRALLEAMKTADAAEQKAIATEIATRFTTLTPEERRAAAETIEELLPELSAEQLDILADALRAARPTADPEAANLLADVEVAALNEALEKEE
B11: GBRAP_160_4226 (protein)
chain: METVEKIVKVFRDTFLEALELIEGESAEERAVILDVAVGEVILEVSEIEEATDEMEEVVDKKAEALAAALLAAADASAAERRALVDKAAAELRKELEKIE
B12: GBRAP_184_5358 (protein)
chain: EVRHLSVTVETKEEAVEKLAEAREEIRASGLPTVLVVELKNADLETVETVMELLAELREEGLIERGIVVVDDDRSEEEIDKMVELADRYGVDLVVAIPEE
B13: GBRAP_159_3958 (protein)
chain: MEELEKRVKEAKEKAKDNPEVVKLIEEVYDLIKEGEDAETIADFTVGSIVTLDVTPEEARLVLSVLPEETRRLAAEDLAYLAEELGREDLAAAARAILEE
B14: GBRAP_128_3325 (protein)
chain: MNEERIKEAEEIIKEIVKADVEEAKKLTEELLKLMETMTDEERDIVVEIMEKELEKLDAEKLDAIADTIRELQPTLDPLTARYAAEIEVEALNLAEEKEE
B15: GBRAP_160_4147 (protein)
chain: SAELKALIEEIREITEEAIKLMEGETPEEAKVIARVALGEIVMLVFSNEAVSEETEEEVGEVADEAEAHLRANPDLTVEEIKAILREAGEEVIEIIEKEV
B16: GBRAP_160_4149 (protein)
chain: SEELKKLIKEIKEITEEAIKLMEGETPEEAKVIAKVALGEIVMLVESNEEVSEETEEKVGEIADEAEEYLDENPDLTVEEIKELLKKAGEEVIKIIEEEL
B17: GBRAP_52_5941 (protein)
chain: SSSRLKEIAEELIKLALAGDEEGLRKKAREIAKTYSDEEILAIAKEIAKMAKEAPKEDLDAYFRLMEILTEELEKEGRSEELISEIEGLMAKAMYENELK
B18: GBRAP_160_4588 (protein)
chain: MESLEKMKEIVREELEEAKEMIVGETAEQRATIVLGAGGEIVMELSENPEASDELEDEVLKIADEAADTILANPNITEEEFNALLDEMEKKMIEAIEKHL
B19: GBRAP_11_2927 (protein)
chain: KKEKIKEIAELAEELAEAADRLIAEGTDNEELRKKLEELLEKLVELVKEYGDEADKKDAEHMRELWEKAKADPANAVQYLTELRNEARVLSGIYLLEYDE
B20: GBRAP_139_3733 (protein)
chain: SADDAAVAEVVALTKRSVETGGALVAEIADALNALDEDTADRAAEAMAEVLETQPFDVAEALFDALIDTLLTEHKNEDLATIVEAAANRALARIAVREEA
B21: GBRAP_52_6365 (protein)
chain: MLEEAVELLRKAVEATLAGKEEEAEEILKEIVENFSDETIVKAVERLAEEVATKTLEEAEAFLDTAIRLADIMLEAGRDEAKADEIEAIAAKAYSAVLAK
B22: GBRAP_160_4219 (protein)
chain: METIERIVEIFRENFLEALELIEGESEEERKVILDVAVGEIILEVDSDENVTDEMEEVVDEKARELAEELLKLKNASEEEKRALIEEKAEELREELEKLA
B23: GBRAP_160_4221 (protein)
chain: SETIERIVKIFRENFEEAVELIEGESLEEQKVILDVAVGEVILEVSSDENVTDEMEEVVEKKAEEAAEELLKLKNASREEKLKLIEEKAKELKKELEKLA
B24: GBRAP_166_4915 (protein)
chain: SMEELLEEAKRRIEELVKKIPKTDREKQVELAIEIAEVLEELEKAGASEEELDELWRHLAEALKEAGLDVERLMAVVAAAAGLDEEEMERVDEIVEEVLA
B25: GBRAP_52_6254 (protein)
chain: MRARLRADAREIVALVAAGREEEARALARDIAENYNEEELRLFVDEMAALAREARPEELDTVWRAAELMAEELEAAGKPEILVDDLLARVAAAAVEVLAR
B26: GBRAP_52_6083 (protein)
chain: MEKEIEETANKIYEAIKAGDKEKALELIKEAIKKFSPEEIKEMLKLTAEKVASLGDEKHELFVDILTEAEDLMIEAGISEEEALLIVGDAEAALAKAVAA
B27: GBRAP_52_6085 (protein)
chain: MEEEIEERAEEIYEAIKAGDKEKALALIKKAIKEFSAEEIKRMLELTAKRVASLGDDAHELFVDILGEAEDLLIEAGISEEEALAIVGAAEAALARAVAA
B28: GBRAP_52_6084 (protein)
chain: MKEKIEKTAKEIYEAIKAGDKEKALELIKKAVEEFSKEEIKEMLELTAKRVASLGDDAHELFVDILDEAEDILIEAGISEDDALLIVGSAEAALAKAVAA
B29: GBRAP_160_4760 (protein)
chain: KEKLKKLKEEVEEIFKEHLEMLKEVKPEEAPTVVRGAMGEVIMEVMSSEAASDELEEKIGEIADEAEEEAEANKDAPVEFHIKILEEARKKILSLIEEEI

Over roughly 4,500 sequences, “median log2 fold change of GCK-ALFA target abundance (FLAG IP / Myc IP barcode read proportion)” has its median near 0.078; the lowest 2% begin near -0.6. The full list was thinned out, with the lowest values kept by preference.

GABARAP, O95166, sequence (O95166 whole entry, the tested form may be a part): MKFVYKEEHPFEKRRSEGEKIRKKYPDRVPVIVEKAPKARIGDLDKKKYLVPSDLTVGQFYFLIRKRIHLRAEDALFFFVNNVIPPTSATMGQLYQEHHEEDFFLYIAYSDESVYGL

The target of the test is GABARAP, O95166. The test is described as follows: median log2 fold change of GCK-ALFA target abundance (FLAG IP / Myc IP barcode read proportion) (log2 ratio); each designed protein is fused to an ALFA-tag nanobody in HEK293 cells to bring the named protein to FLAG-tagged glucokinase (GCK); Myc marks an untargeted standard; higher = target protein stabilised (more abundant). Particulars: target protein: 3xFLAG-MCP-GCK-ALFA reporter; HEK293 landing pad (RPLP). As to the method:
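LABEL-seq trans screen in HEK293 landing-pad cells. Each de novo designed 100-aa effector handle, binding the indicated effector (E3 ligase, DUB or autophagy protein), is fused to a constant NbALFA target handle and induced with 2 ug/mL doxycycline. A FLAG-MCP-GCK-ALFA target and a Myc-MCP standard reporter were transfected, and after 48 h circRNA barcodes were recovered by anti-FLAG and anti-Myc IP and sequenced. The value is the median across barcodes (at least 3 per design) of log2(FLAG/Myc read-proportion ratio), with the two transfection replicates pooled. Negative values mean degradation and positive values mean stabilisation of the target.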
As to B1, the “median log2 fold change” value is -0.458. Turning to B2, the “median log2 fold change” value worked out at 0.18.

As for B3, the “median log2 fold change” value is -0.152. The figure for B4 is 0.24.

On to B5, for which the “median log2 fold change” value is 0.352. The same measure for B6: -0.769; for B7: 0.23. With B8, the “median log2 fold change” value is 0.162. The figure for B9 is -0.0734; for B10 it is 0.177; for B11 it is -0.651. Regarding B12, the “median log2 fold change” value is -0.0422. Take B13: the “median log2 fold change” value worked out at 0.0598. The same measure for B14: 0.156. In the case of B15, the “median log2 fold change” value was -0.617. As for B16, the “median log2 fold change” value is -0.271. The same measure for B17: 0.165. Regarding B18, the “median log2 fold change” value is -0.211. In the case of B19, the “median log2 fold change” value turned out to be 0.134.

Consider B20, for which the “median log2 fold change” value stood at 0.133. The figure for B21 is -0.000301; for B22 it is -0.349; for B23 it is -0.86. The figure for B24 is 0.0994; for B25 it is -0.285; for B26 it is -0.22. The figure for B27 is -0.146; for B28 it is -0.732; for B29 it is -0.185.

Source of the values: the supplement of paper PMC12632987.
